{"source": "PubChem BioAssay AID488857", "about": "(Sanford-Burnham Center for Chemical Genomics, 2010)", "note": "In all, about 1,400 compounds went through this assay and about 560 (40%) were called active. So high a share suggests a set chosen from earlier hits. Some of the results follow. Unmarked numbers belong to inactive results.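 The calls were made as follows: active = mean inhibition over duplicate tests at 10 µM above 50%; inactive = the rest.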"}
{"assay": "ASC/caspase-1 reporter retest in S. cerevisiae at one dose, specificity check for NALP1 project (AID 488857)", "details": "S. cerevisiae ASC/Caspase-1, beta-galactosidase luminescence, 24 h; at 10 µM; active compounds read high"}
{"smiles": "CCOC(=O)c1nc(C)sc1-c1ccnn1S(=O)(=O)c1ccc(C)cc1", "inhibition": "45.4%"}
{"smiles": "COc1ccc(C(=O)Cn2c(C(=O)/C=C/c3ccccc3)nc3ccccc32)cc1", "inhibition": "39%"}
{"smiles": "Cc1ccsc1/C=N/NC(=O)c1ccco1", "inhibition": "48.5%"}
{"smiles": "CC1CCCCC1NC(=O)/C(C#N)=C/c1ccccc1F", "note": "(stereo not given)", "inhibition": "74.2% (active)"}
{"smiles": "Cc1oc(C(=O)O)cc1COc1ccc2c3c(c(=O)oc2c1)CCC3", "inhibition": "46.1%"}
{"smiles": "CCCCNc1nc2ccccc2[nH]1", "inhibition": "31.2%"}
{"smiles": "COc1ccc(C)cc1NC(=O)c1ccc(CN2CCN(c3ccccc3)CC2)cc1", "inhibition": "33.5%"}
{"smiles": "Cc1cc(Nc2ccccc2)nc2cc(O)ccc12", "inhibition": "99.1% (active)"}
{"smiles": "O=C1C=CCC(/C=C/c2ccccc2)O1", "note": "(stereo not given)", "inhibition": "63% (active)"}
{"smiles": "COc1ccc(OC)c(N/C(=N/C(=S)Nc2ccccc2)Nc2nc(C)cc(C)n2)c1", "inhibition": "34.1%"}
{"smiles": "CCCOc1ccc(OCCSc2ncccn2)cc1", "inhibition": "50.8% (active)"}
{"smiles": "COc1ccc(-c2nc3cnccn3c2Nc2ccc(C)cc2)cc1", "inhibition": "37.3%"}
{"smiles": "CCOC(=O)C1CCCCN1Cc1ccc(F)c(Br)c1", "note": "(stereo not given)", "inhibition": "40.2%"}
{"smiles": "C/C(=N/N=C1\\SCC(=O)N1c1ccccc1)c1ccc(C)cc1", "inhibition": "39.4%"}
{"smiles": "C=CCc1cc(Cl)ccc1OCCNCCCOC", "inhibition": "48.5%"}
{"smiles": "OC(CSc1c(Cl)cccc1Cl)CN1CCN(c2ccccc2F)CC1", "note": "(stereo not given)", "inhibition": "50.8% (active)"}
{"smiles": "CC12CCC(C(=O)O)(C/C1=N\\O)C2(C)C", "note": "(stereo not given)", "inhibition": "21%"}
{"smiles": "COc1ccc2oc(=Nc3ccccc3)c(-c3nc4ccccc4[nH]3)cc2c1", "inhibition": "59.1% (active)"}
{"smiles": "Cc1ccc(CN2CCN(/N=C/c3cccs3)CC2)cc1", "inhibition": "28.2%"}
{"smiles": "NC(=NCCc1ccc(Cl)cc1)NS(=O)(=O)c1ccc(F)cc1", "inhibition": "23.1%"}
{"smiles": "O=C(O)/C=C/C(=O)OC1CC2CCC1C2", "note": "(stereo not given)", "inhibition": "23.1%"}
{"smiles": "CCCNC(=O)c1nnsc1S(=O)(=O)c1ccc(Cl)cc1", "inhibition": "91% (active)"}
{"smiles": "OC(CN1CCN(Cc2ccccc2)CC1)Cn1c2ccccc2c2ccccc21", "note": "(stereo not given)", "inhibition": "56.6% (active)"}
{"smiles": "CC1CCCCN1C(=S)Nc1ccc2nc3n(c(=O)c2c1)CCCCC3", "note": "(stereo not given)", "inhibition": "40.4%"}
{"smiles": "O=C(CC1Sc2ncnn2C1=O)Nc1ccc(Br)cc1", "note": "(stereo not given)", "inhibition": "33.6%"}
{"smiles": "Cc1ccc(N2C(=O)c3ccc(C(=O)O)cc3C2=O)cc1C", "inhibition": "37.3%"}
{"smiles": "CNc1nc(SCc2ccccc2Cl)nc2c1CCCC2", "inhibition": "97.2% (active)"}
{"smiles": "Cc1ccc(S(=O)(=O)c2nc(Nc3ccccc3)sc2Cl)cc1", "inhibition": "69.3% (active)"}
{"smiles": "c1ccc(-c2ccc(-c3cn4c(n3)CCC4)cc2)cc1", "inhibition": "93.3% (active)"}
{"smiles": "CSCc1ccc(C(=O)Nc2cc(C)cc(C)c2)cc1", "inhibition": "82.3% (active)"}
{"smiles": "CC(C)c1nc(SCC(=O)Nc2ccc3c(c2)OCCO3)n[nH]1", "inhibition": "24.2%"}
{"smiles": "COc1ccc(OC)c(/C=c2\\sc3nc(-c4cccs4)nn3c2=O)c1", "inhibition": "23.2%"}
{"smiles": "O=C1CCCc2ccccc2N1Cc1ccc(Cl)cc1Cl", "inhibition": "31.8%"}
{"smiles": "CC(=O)Nc1ccc(C(=O)CSc2nnc(Cc3ccccc3)o2)cc1", "inhibition": "24.2%"}
{"smiles": "c1csc(C2Nc3ccccc3-c3nc4ccccc4n32)c1", "note": "(stereo not given)", "inhibition": "64.8% (active)"}
{"smiles": "CN(C)CCCN(C(=O)c1ccc2c(c1)CCCC2)c1nc2ccc(Cl)cc2s1", "inhibition": "63.9% (active)"}
{"smiles": "O=C(c1cc(-c2ccc(O)cc2)on1)N1CCc2ccccc2C1", "inhibition": "58.4% (active)"}
{"smiles": "COc1ccc(CNCCSc2nnnn2C)cc1OC", "inhibition": "40.2%"}
{"smiles": "FC(F)Oc1ccc(/C=N/c2c(-c3ccc(OC(F)F)cc3)nc3n2CCS3)cc1", "inhibition": "47.1%"}
{"smiles": "Cc1cccc(C)c1OCC(=O)Nn1c(=O)[nH]c2ccccc2c1=O", "inhibition": "34.9%"}
{"smiles": "CCN1c2ccccc2-c2nc3ccccc3n2C1c1cccs1", "note": "(stereo not given)", "inhibition": "63.7% (active)"}
{"smiles": "S=C(NCCc1ccccc1)Nc1ccc(Br)cc1", "inhibition": "90.7% (active)"}
{"smiles": "O=C(CCl)Nc1cc(-c2ccccc2)nn1-c1ccccc1", "inhibition": "78.5% (active)"}
{"smiles": "Cc1c(Cl)cccc1NC(=O)c1cccc(OC(F)F)c1", "inhibition": "68.8% (active)"}
{"smiles": "Cc1sc(NC(=O)c2cc3ccccc3oc2=O)c(C(=O)OC(C)C)c1-c1ccccc1", "inhibition": "36%"}
{"smiles": "CCCc1cc(C(=O)Nc2cccc(Cl)c2)no1", "inhibition": "81.6% (active)"}
{"smiles": "COc1cc2c(cc1NC(=S)Nc1ccccc1C)oc1ccccc12", "inhibition": "45.5%"}
{"smiles": "O=C(Nc1cccc(-c2nc3ncccc3o2)c1)c1cc2ccccc2o1", "inhibition": "61.8% (active)"}
{"smiles": "O=C(NCc1cccnc1)C1CCN(S(=O)(=O)c2cccnc2)CC1", "inhibition": "42.8%"}
{"smiles": "CCOC(=O)c1cc(-c2ccccc2)n(CC(=O)Nc2ccc(OC)c(OC)c2)c1C", "inhibition": "37.5%"}
{"smiles": "O=C(COc1ccc(Br)cc1Br)NC(=S)Nc1cccc(CO)c1", "inhibition": "59.8% (active)"}
{"smiles": "O=C(N1CCN(c2ccccn2)CC1)C(Cl)(Cl)Cl", "inhibition": "63.7% (active)"}
{"smiles": "CCOc1cc(CNC2CCCC2)cc(Cl)c1OCc1ccc(F)cc1", "inhibition": "60.9% (active)"}
{"smiles": "N#CC1(C#N)CC(C=O)=C(N)C1(C#N)CC(=O)C12CC3CC(CC(C3)C1)C2", "note": "(stereo not given)", "inhibition": "35.1%"}
{"smiles": "Nc1nc(-c2ccco2)nn1S(=O)(=O)c1ccccc1", "inhibition": "21.7%"}
{"smiles": "Cn1cc(CC(=O)Nc2cccc(C#N)c2)c2ccccc21", "inhibition": "34.1%"}
{"smiles": "O=[N+]([O-])c1cc2oc3c(c2c(C=NCc2ccccc2)c1O)CCCC3", "inhibition": "42.5%"}
{"smiles": "O=S(=O)(Nc1cccnc1)c1cccs1", "inhibition": "25.8%"}
{"smiles": "CCOC(=O)c1sc(NC(=O)Nc2cccc(Cl)c2)cc1C", "inhibition": "19.4%"}
{"smiles": "Fc1ccccc1-c1ccc(/C=N/Nc2nc3ccccc3[nH]2)o1", "inhibition": "70% (active)"}
{"smiles": "C=CCOc1ccc2ccccc2c1/C=N/O", "inhibition": "64.3% (active)"}
{"smiles": "COCC(=O)n1nc(-c2ccc(Cl)cc2)nc1NCc1ccc(F)cc1", "inhibition": "36.2%"}
{"smiles": "C(=C\\c1nc(N2CCCCCC2)c2ccccc2n1)/c1ccccc1", "inhibition": "85.2% (active)"}
{"smiles": "O=C(Cc1ccc(-n2c(=O)[nH]c3ccccc3c2=O)cc1)N1CCN(c2ccccc2)CC1", "inhibition": "17.4%"}
{"smiles": "CCCCCCC1CCC(C(=O)Nn2c(C)nc3ccccc3c2=O)CC1", "note": "(stereo not given)", "inhibition": "49%"}
{"smiles": "CCCCCOc1ccc(Br)cc1CSC(=N)N", "inhibition": "59% (active)"}
{"smiles": "O=[N+]([O-])c1ccc(-n2nnnc2-c2ccccc2)cc1", "inhibition": "19.9%"}
{"smiles": "Cc1cc(N/N=C/c2ccccc2Cl)nc(NCc2ccccc2)n1", "inhibition": "52.2% (active)"}
{"smiles": "c1ccc(CCNc2nc(-c3cccnc3)cs2)cc1", "inhibition": "45%"}
{"smiles": "CC1Cc2ccccc2N1CC(=O)Nc1ccc2c(c1)OC(F)(F)O2", "note": "(stereo not given)", "inhibition": "29.9%"}
{"smiles": "CSC1=N/C(=C\\c2cccnc2)C(=O)N1c1ccccc1", "inhibition": "37.9%"}
{"smiles": "O=S(=O)(Nc1cc(Sc2cccc3cccnc23)c(O)c2ccccc12)c1ccc(F)cc1", "inhibition": "90.7% (active)"}
{"smiles": "Cc1occc1C(=O)Nc1c(F)c(F)c(F)c(F)c1F", "inhibition": "38.6%"}
{"smiles": "CC1(C)CC(=O)c2cc(C(=O)O)c(=O)n(-c3ccccc3)c2C1", "inhibition": "37.4%"}
{"smiles": "COC1=C(Nc2ccccc2)C(=O)c2ccccc2C1=O", "inhibition": "26.2%"}
{"smiles": "CCc1ccc(C(=O)NC(CC(C)C)C(=O)O)cc1", "note": "(stereo not given)", "inhibition": "46.8%"}
{"smiles": "CCOC(=O)C1CCN(C(=O)c2cc3cc4cc(OC)ccc4nc3o2)CC1", "inhibition": "52% (active)"}
{"smiles": "C/C(=N\\NC(=O)Nc1ccccc1)c1ccccc1", "inhibition": "41.4%"}
{"smiles": "COc1cc(/C=C(\\NC(C)=O)C(=O)Nc2cccc(O)c2)ccc1OC(C)=O", "inhibition": "42%"}
{"smiles": "Cc1ccc(OC(=S)Nc2ccc(O)cc2)cc1", "inhibition": "88.4% (active)"}
{"smiles": "CCOC(=O)c1c(C)[nH]c(N=Nc2cccc(C)c2)c1C", "inhibition": "46.2%"}
{"smiles": "Cc1nc2c(ccc3c2ccc2nc(C)sc23)s1", "inhibition": "38.2%"}
{"smiles": "Nc1c2c(nc3sc4c(c13)CCCC4)CCCCCC2", "inhibition": "48.9%"}
{"smiles": "O=[N+]([O-])c1ccc(/C=N/NS(=O)(=O)c2ccc(Cl)cc2)o1", "inhibition": "23.6%"}
{"smiles": "O=C(Cc1coc2cc3c(cc12)CCC3)NCC1(N2CCCCC2)CCCCC1", "inhibition": "45%"}
{"smiles": "COc1ccccc1NS(=O)(=O)c1ccc(NC(=O)Cc2cccs2)cc1", "inhibition": "33.9%"}
{"smiles": "NC(=O)/C=C\\C(=O)Nc1cccc(C(F)(F)F)c1", "inhibition": "72.8% (active)"}
{"smiles": "CC(C)c1nc2sc3c(=O)[nH]c(=S)[nH]c3c2c2c1CCC2", "inhibition": "32%"}
{"smiles": "Nc1nc2ccc(Oc3ccccc3)cc2s1", "inhibition": "96.2% (active)"}
{"smiles": "O=S(=O)(NC1CCCCC1)c1ccc(F)c2ccccc12", "inhibition": "57.7% (active)"}
{"smiles": "Cc1c(C(=O)N2CCOCC2)[nH]c2ccc(OCc3ccccc3)cc12", "inhibition": "42.6%"}
{"smiles": "O=C1N/C(=N\\N=C\\c2cccnc2)SC1Cc1ccc(SC(F)F)cc1", "note": "(stereo not given)", "inhibition": "29.8%"}
{"smiles": "O=[N+]([O-])c1ccc(OCC(O)CN2CCN(c3ccccc3F)CC2)cc1", "note": "(stereo not given)", "inhibition": "51.8% (active)"}
{"smiles": "Cc1ccc(/C(N)=N/OC(=O)c2ccc(Cl)cc2Cl)cc1", "inhibition": "46.2%"}
{"smiles": "O=[N+]([O-])c1ccc(NC(=S)NCCc2ccc(F)cc2)cc1", "inhibition": "96.3% (active)"}
{"smiles": "CC1CCN(C(=O)/C=C/c2ccc(C(C)(C)C)cc2)CC1", "inhibition": "63.4% (active)"}
{"smiles": "Cc1nc(NC(=O)CCc2ccccc2)ccc1Br", "inhibition": "63.3% (active)"}
{"smiles": "COC(=O)c1ccc(NC(=O)c2ccccc2N(C)S(=O)(=O)c2ccccc2)cc1", "inhibition": "55.2% (active)"}
{"smiles": "Oc1ccc2ccccc2c1CN1CCN(c2ccccc2)CC1", "inhibition": "45.1%"}
{"smiles": "O=C(Nc1ccc(Cl)c(Cl)c1)c1ccncc1", "inhibition": "44.9%"}
